JMJD2A Tudor: inhibitors of human JMJD2A Tudor domain | O75164 | AlphaScreen JMJD2A-Tudor / H3K4me3 peptide binding | Potency, µM (doses to about 114 µM), most hits filed as inhibitors | 390,000 tested, 4.4% active; also: nearly all actives have a fitted effect of over 50% in size
Target sequence (O75164 whole entry, looked up, the tested form may be a part): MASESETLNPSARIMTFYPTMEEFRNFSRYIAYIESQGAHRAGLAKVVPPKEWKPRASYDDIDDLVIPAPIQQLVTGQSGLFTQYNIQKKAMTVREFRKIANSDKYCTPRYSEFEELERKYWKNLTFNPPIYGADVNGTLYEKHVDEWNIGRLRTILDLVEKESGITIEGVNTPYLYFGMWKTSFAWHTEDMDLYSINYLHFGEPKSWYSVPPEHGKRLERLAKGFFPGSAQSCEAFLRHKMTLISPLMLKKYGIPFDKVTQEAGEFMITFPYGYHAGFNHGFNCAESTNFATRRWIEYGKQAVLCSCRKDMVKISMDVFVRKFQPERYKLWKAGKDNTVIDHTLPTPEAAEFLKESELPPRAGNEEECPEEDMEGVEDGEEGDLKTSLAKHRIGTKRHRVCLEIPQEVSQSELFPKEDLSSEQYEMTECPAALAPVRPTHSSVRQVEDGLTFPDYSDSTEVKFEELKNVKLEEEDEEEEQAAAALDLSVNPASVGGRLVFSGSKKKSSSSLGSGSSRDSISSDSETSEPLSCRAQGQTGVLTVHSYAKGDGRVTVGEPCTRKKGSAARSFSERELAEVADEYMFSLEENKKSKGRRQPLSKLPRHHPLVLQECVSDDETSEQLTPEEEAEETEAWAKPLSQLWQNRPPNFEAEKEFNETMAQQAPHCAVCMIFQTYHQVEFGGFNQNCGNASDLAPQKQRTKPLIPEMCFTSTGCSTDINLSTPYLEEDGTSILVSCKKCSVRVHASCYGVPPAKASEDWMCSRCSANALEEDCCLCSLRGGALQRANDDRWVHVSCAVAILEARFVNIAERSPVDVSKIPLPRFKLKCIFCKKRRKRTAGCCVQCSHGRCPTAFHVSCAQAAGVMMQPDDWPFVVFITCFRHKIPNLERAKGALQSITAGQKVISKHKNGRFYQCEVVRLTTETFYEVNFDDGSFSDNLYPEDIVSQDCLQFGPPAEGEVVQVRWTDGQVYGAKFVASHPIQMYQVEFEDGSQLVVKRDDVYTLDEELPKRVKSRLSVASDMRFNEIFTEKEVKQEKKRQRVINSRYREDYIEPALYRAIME
Sfp PPTase inh: Sfp phosphopantetheinyl transferase inhibition. AID 1490. 310,000 tested, 3.5% active. Potency, µM, most hits filed as inhibitors. Biochemical Sfp PPTase activity, qHTS. Q9F4F7;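 also: the enzyme is Sfp with the accession as filed and its product quenches rhodamine fluorescence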
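Sfp 15 nM + cpd, 15 min RT; start w/ rhodamine-CoA 5 uM, BHQ-2-YbbR 12.5 uM (final); 50 mM Hepes pH 7.6, 10 mM MgCl2, 0.01% NP-40, 0.01% BSA; read 525/598 nm at 0 and 30 min.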
HP1b chromo inh: HP1-beta chromodomain-methylated histone interaction inhibition | 390,000 tested, 0.56% active | AID 540317 | P83916 | AlphaScreen HP1-beta / biotin-H3K9me3 peptide binding | Potency, µM (top dose mostly 114 µM), hits mostly inhibitors; also: nearly all actives have a fitted effect of over 70% in size
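AlphaScreen: HP1-beta (50 nM) preformed 30 min with biotin-H3(1-18)K9me3 peptide (50 nM) in PBS pH 7.4, 0.01% Tween-20. Compound added for 30 min at RT, then streptavidin donor/nickel chelate acceptor beads (10 ug/mL) for 30 min.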
G9a inh: inhibitors of human histone lysine methyltransferase G9a; Q96KQ7; G9a H3K9 monomethylation, AlphaScreen, 2 h; Potency, µM (series often up to 102 µM), hits mostly inhibitors; 350,000 tested, 8.8% active; AID 504332; also: nearly all actives have a fitted effect of over 75% in size
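Chemiluminescent proximity detection of H3K9 monomethylation, read after 10 min bead incubation in the dark. Reaction: 20 nM G9a, 500 nM biotin-H3K9 peptide, 20 uM SAM cofactor, 2 h, room temperature, following 15 min enzyme-compound preincubation.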
BAZ2B inh: blocks human BAZ2B; Q9UIF8; AlphaScreen BAZ2B-H3K14Ac peptide displacement; Potency, µM (highest dose often 114 µM), most hits filed as inhibitors; 360,000 tested, 4.4% active; AID 504333; also: nearly all actives have a fitted effect of over 60% in size
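Compounds, titrated to a top concentration of 110 uM, were incubated 30 min at room temperature with preformed BAZ2B/acetyl-K14 H3 peptide complex (50 nM each). Proximity signal was measured by AlphaScreen after 20 min with beads.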
PLK1 PBD block: inhibitors of human PLK1 polo-box domain binding; Potency, µM, most hits filed as inhibitors; P53350; Plk1 PBD binding of FITC phosphopeptide, fluorescence polarization; 360,000 tested, 2.8% active; also: series mostly up to about 57 µM; nearly all actives have a fitted effect of over 65% in size
Of the large screens only hits and unclear results are named; the others gave an inactive call. An excerpt weighted towards active compounds, which were near 12% of everything screened. Calls follow the shape of the dose curve; as a rule, active = well fitted curve in the direction sought with a large enough effect; inconclusive = small, poorly fitted or top-dose-only effect, or another doubt; inactive = no such curve, though single readings can be large; an effect the other way counts as inactive or inconclusive.

CN(C)S(=O)(=O)c1ccc(C(=O)NCc2ccco2)cc1	none
Cc1ccc(C(C)C)c(OCC#CCN2CCOCC2)c1	JMJD2A Tudor 22µM, Sfp PPTase inh inconclusive, HP1b chromo inh inconclusive, G9a inh 7.9µM, BAZ2B inh 50µM
CC1(c2nnnn2-c2ccc3c(c2)OCCO3)CCC(=O)N1Cc1cccnc1 (configuration not stated)	none (no result: JMJD2A Tudor, Sfp PPTase inh, HP1b chromo inh, G9a inh, BAZ2B inh)
COc1ccc(CNc2nc(NCc3ccc(OC)cc3)n(C(=O)c3ccccc3[N+](=O)[O-])n2)cc1	JMJD2A Tudor inconclusive, G9a inh 6.3µM
O=c1ccccn1CCOc1ccc(Cl)cc1	none (no result: G9a inh)
Cc1cc(N/N=C/c2ccc(O)cc2)nc(NS(=O)(=O)c2ccccc2)n1	JMJD2A Tudor 56µM, HP1b chromo inh 71µM, G9a inh inconclusive, BAZ2B inh 79µM
COC(=O)C1=C(C)NC(C)=C(C(=O)OC(C)C)[C@H]1c1cccc2nonc12	none (no result: JMJD2A Tudor, HP1b chromo inh, BAZ2B inh, PLK1 PBD block)
CN(C)S(=O)(=O)c1cccc(NC(=S)Nc2cc(Cl)cc(Cl)c2)c1	Sfp PPTase inh 50µM, G9a inh inconclusive, PLK1 PBD block inconclusive
COCC1CCCCN1C(=O)c1ccc(OC2CCN(Cc3ccccn3)CC2)cc1 (configuration not stated)	JMJD2A Tudor 25µM
NNC(=O)CSc1c(-c2ccccc2)c2cc(Cl)ccc2[nH]c1=O	none
COc1ccc(/C=N\NC(=O)C2C(=O)NCC2c2ccccc2)cc1O (configuration not stated)	JMJD2A Tudor inconclusive, HP1b chromo inh inconclusive, PLK1 PBD block 3µM
CCOc1cccc(-c2cc(-c3n[nH]c(=S)n3CC)c3ccccc3n2)c1	JMJD2A Tudor inconclusive, Sfp PPTase inh inconclusive, G9a inh inconclusive, BAZ2B inh inconclusive
COc1ccccc1-c1nnc(SCC(=O)Nc2oc(C)c3c(C)n[nH]c(=O)c23)n1C	G9a inh 5µM (no result: Sfp PPTase inh)
Cn1cc(S(=O)(=O)N2CCCCCC2)cc1C(=O)NCc1ccc(Cl)cc1	none (no result: Sfp PPTase inh, PLK1 PBD block)
O=C(Nc1ccc(Cl)c(Cl)c1)Nc1ccccc1O	Sfp PPTase inh inconclusive, G9a inh inconclusive
O=C1/C(=C/c2cccnc2)CC/C1=C\c1cccnc1	none (no result: BAZ2B inh)
COc1ccc(S(=O)(=O)N2CCCC(C(=O)N3CCN(Cc4ccccc4)CC3)C2)cc1Cl (configuration not stated)	none (no result: JMJD2A Tudor, Sfp PPTase inh, HP1b chromo inh, G9a inh, BAZ2B inh)
Cc1cccc(-c2cccc(NC(=O)C3CCCN(Cc4cccnc4)C3)c2)c1 (configuration not stated)	BAZ2B inh inconclusive (no result: G9a inh)
COc1ccc(C2CC(=O)Oc3c(C(CCN4CCCC(C)C4)c4cc(OC)c(OC)c(OC)c4)c(OC)cc(OC)c32)cc1 (configuration not stated)	JMJD2A Tudor inconclusive (no result: G9a inh, BAZ2B inh, PLK1 PBD block)
CN(Cc1ccccc1)C(=C(Cl)Cl)/C(=C1/NCCN1C)[N+](=O)[O-]	G9a inh 50µM
CCCCn1cc[n+](C)c1	none (no result: JMJD2A Tudor, HP1b chromo inh, G9a inh, BAZ2B inh, PLK1 PBD block)
O=C(Nc1ccccc1C(=O)N1CCCCC1)NC1CCCCC1	JMJD2A Tudor 79.4µM, PLK1 PBD block 21.2µM (no result: G9a inh)
CS(=O)(=O)c1ccccc1C(=O)Nc1cccc2ncccc12	none
COc1ccc(CN2CCN(Cc3ccccc3C(F)(F)F)CC2)c(OC)c1	JMJD2A Tudor 1.58µM, Sfp PPTase inh inconclusive, HP1b chromo inh 28.2µM, G9a inh 44.7µM, BAZ2B inh 28.2µM
c1ccc2c(c1)nc(Nc1ccc(N3CCCCC3)cc1)c1nncn12	JMJD2A Tudor 45µM, HP1b chromo inh inconclusive, G9a inh 16µM, BAZ2B inh 28µM
Cc1cccc(Cl)c1NC(=S)NN	G9a inh 3.5µM
COC(=O)c1ccc(/C=N/N2CCN(Cc3ccccc3)CC2)cc1	Sfp PPTase inh inconclusive, G9a inh inconclusive
Cc1nc2sc(C(c3ccco3)N3CCC(Cc4ccccc4)CC3)c(O)n2n1 (configuration not stated)	JMJD2A Tudor inconclusive, Sfp PPTase inh 35µM, G9a inh inconclusive
CC(=O)c1ccc(NC(=O)c2noc3c2CCC3)cc1	HP1b chromo inh inconclusive, G9a inh 40µM, BAZ2B inh 56µM
CCN(CC)C(=O)CC(c1ccc(N(C)C)cc1)c1c(O)cc(OC)cc1OC (configuration not stated)	JMJD2A Tudor 50µM, G9a inh inconclusive, BAZ2B inh inconclusive
Cc1ccc(S(=O)(=O)/N=C2/NC(=O)/C(=C/c3ccccc3)S2)cc1	G9a inh 50µM, BAZ2B inh inconclusive, PLK1 PBD block inconclusive
O=C(CNC(=O)c1sc2ccccc2c1Cl)NCc1ccccc1	none
CCCn1nc(C(=O)Nc2ccc3c(c2)OCCO3)c2ccccc2c1=O	none (no result: Sfp PPTase inh)
CCOc1ccc(/C=N/OCC(=O)NCc2ccco2)cc1	JMJD2A Tudor inconclusive, PLK1 PBD block 15µM
N#Cc1ccc(NC(=O)c2cc(-c3cccc(Cl)c3)on2)cc1	none (no result: Sfp PPTase inh, PLK1 PBD block)
COC(=O)CN1C(=O)[C@H]2[C@@H](c3ccc(C)o3)N3C(=O)CN(Cc4ccccc4)C(=O)[C@@]3(Cc3ccccc3)[C@H]2C1=O	Sfp PPTase inh inconclusive
CN1CCN(Cc2c(O)ccc3occ(C(=O)c4ccccc4)c23)CC1	none
O=C(c1csnn1)N1CCC2(CCCN(c3ccccc3)C2)CC1	none (no result: JMJD2A Tudor, HP1b chromo inh, BAZ2B inh, PLK1 PBD block)
CCOC(=O)c1ccccc1NCN1C(=O)CSC1=O	none
Cc1cc(CNC(=O)CC2C(=O)NCCN2Cc2ccccc2C(F)(F)F)nn1C (configuration not stated)	G9a inh inconclusive
CC(O)[C@@H](NC(=O)C1CCC(CNC(=O)[C@H](Cc2ccccc2)NC(=O)OC(C)(C)C)CC1)C(=O)O (some centres not stated)	none

Compound activity (PubChem)
